RGS4-Gao reg: human RGS4-Galphao interaction regulation; Multiplexed bead flow cytometry, RGS4-Galphao binding; actives lie on both sides; binding response (% of control), % at 10 µM; 220,000 tested, 0.33% active; in the data active means binding response below about 49% or above about 150%; inactive means in between;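 further: fluorescent Galphao activated with aluminum fluoride binding bead-coupled RGS4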
Target sequence (P09471 whole entry, looked up): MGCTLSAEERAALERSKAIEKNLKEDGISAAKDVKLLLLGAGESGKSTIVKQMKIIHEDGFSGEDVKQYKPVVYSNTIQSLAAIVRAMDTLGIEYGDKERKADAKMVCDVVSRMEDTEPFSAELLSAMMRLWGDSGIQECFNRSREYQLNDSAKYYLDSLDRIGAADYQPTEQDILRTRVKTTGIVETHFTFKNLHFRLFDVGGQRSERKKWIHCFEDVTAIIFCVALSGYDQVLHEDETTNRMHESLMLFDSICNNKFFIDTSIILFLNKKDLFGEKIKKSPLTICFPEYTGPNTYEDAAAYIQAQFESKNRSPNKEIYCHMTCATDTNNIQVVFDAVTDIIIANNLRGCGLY
RGS16-Gao HTS: RGS16-Galphao interaction regulator (human); 220,000 tested, 0.38% active; O15492+P09471; binding response (% of control), % at 10 µM; bead-based flow cytometry RGS16-Galphao binding, fluorescence; actives lie on both sides; AID 1441; call rule not given here;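 further: Galphao activated by GDP with aluminum fluoride before binding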
RGS7-Gao: modulates binding of RGS7 to human Galphao; Multiplexed bead flow cytometry; actives lie on both sides; binding response (% of control), % at 10 µM; 220,000 tested, 0.35% active; in the data active means binding response below about 49% or above about 150%; inconclusive means no clear call, values can overlap the other calls; inactive means in between;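 further: fluorescent Galphao held in activated GDP-AlF4 state binding bead-coupled RGS7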
GSH fluor: compound fluoresces at 488/530 nm on GSH beads | GSH beads flow cytometry, compound fluorescence 488/530 nm; hits give high values | fluorescence (KMESF) at 10 µM | 190,000 tested, 0.25% active; in the data active means fluorescence above about 89;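 further: glutathione beads carrying GST-tagged Bcl family fusion proteins plus one bare bead set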
RGS8-Gao: regulators of human RGS8-Galphao interaction; P09471; multiplexed bead flow cytometry, RGS8-Galphao binding; actives lie on both sides; response (percent of control binding), % at 10 µM; 220,000 tested, 0.34% active; AID 1423; in the data active means response below about 60% or above about 140%; inactive means in between;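 further: Galphao activated as the GDP aluminium fluoride complex binding bead-coupled RGS8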
Avidin fluor: avidin bead compound fluorescence profile; Avidin beads, compound fluorescence 488/530 nm, flow cytometry; hits give high values; fluorescence (KMESF) at 10 µM; 220,000 tested, 0.38% active; AID 1775; in the data active means fluorescence above about 47
Numbers stand for hits; i = inactive; ? = inconclusive; nt = no result given; [ ] = another dose, or the depositor's remark. A selection: hits, their analogues and other compounds. The true share with any hit is near 1.2%.

SMILES	RGS4-Gao reg	RGS16-Gao HTS	RGS7-Gao	GSH fluor	RGS8-Gao	Avidin fluor
CCNc1ncnc2c1cnn2C	i	i	i	i	i	i
C[C@H](NC(=O)c1ccco1)C(=O)NCCc1ccc(S(N)(=O)=O)cc1	i	i	?	nt	i	i
C/C(CC(=O)NCCN1CCOCC1)=N\NC(=O)c1ccncc1	i	i	?	nt	i	i
c1coc(CNC2CCCCCCC2)c1	i	i	i	i	i	84
c1ccc(-c2nnc3n2-c2ccccc2SC3)cc1	i	i	?	nt	i	i
O=C(CN1CCCc2ccccc21)N/N=C/c1c(O)ccc2ccccc12	i	i	i	i	i	i
COc1cccc(NC(=O)CCNC(=O)Cn2ccc3ccccc3c2=O)c1	i	i	i	i	i	i
Cc1cc(C(=O)NNC(=S)NC(C)c2ccccc2)c2ccccc2n1 (stereo unspecified)	i	i	i	i	i	i
O=C(COC(=O)c1ccncc1)NCCCc1ccccc1	154[activator]	i	152[activator]	i	i	i
O=C(CCc1nc2ccccc2c(=O)[nH]1)OCc1ccc(Cl)cc1Cl	i	i	i	i	i	i
CCCc1nc2c([nH]1)c(=O)n(C)c(=O)n2C	i	i	?	nt	i	i
CCCCn1c(SCC(=O)N2CCC(C)CC2)nc2cc(S(N)(=O)=O)ccc21	i	i	i	i	i	i
O=C(CN(C(=O)CCC(=O)Nc1nccs1)c1cccc(F)c1)NCC1CCCO1 (stereo unspecified)	i	i	i	i	i	59
CCN(CC)NC(=S)Nc1ccccc1	i	i	i	i	i	i
CSc1ccccc1NC(=O)CN(C)CC(=O)Nc1c(F)cccc1F	i	i	i	i	i	58
COc1cccc(/C=N/n2c(N)c(S(=O)(=O)c3cccs3)c3nc4ccccc4nc32)c1	i	i	i	i	i	i
CC(C)CCn1nnnc1CN1CCN(c2ccccc2)CC1	i	i	?	i	i	i
Nc1nc(-c2c[nH]c3ccccc23)cs1	i	i	i	i	i	i
Cc1cccc(S(=O)(=O)NCCC(=O)OC(C)C(=O)NC(=O)NC2CCCCC2)c1 (stereo unspecified)	i	i	i	258	i	i
O=S1(=O)N=C(N=Nc2c(O)[nH]c3ccccc23)c2ccccc21	12	4.8	12	i	17	i
O=c1cc(CN2CCN(c3ccccc3O)CC2)nc2sccn12	i	i	i	255	i	i
O=C(CN1CCC(NC(=O)c2ccco2)CC1)Nc1cccc2ccccc12	i	i	i	120	i	i
O=C(NCCSc1ccccc1)c1cncc(Br)c1	i	i	i	i	i	91
O=S(=O)(Nc1ccc(Cc2ccncc2)cc1)c1ccc(Br)cc1	22	1.0	15	i	12	i
Cc1occc1-c1nnc(SCCCC(=O)c2ccc(F)cc2)n1C	i	i	i	259	i	i
SMILES	RGS4-Gao reg	RGS16-Gao HTS	RGS7-Gao	GSH fluor	RGS8-Gao	Avidin fluor
O=C(CSc1nc2ccc([N+](=O)[O-])cc2[nH]1)NCCc1ccccc1	i	i	i	i	i	61
O=Nc1c(O)n(Cc2cccc(C(F)(F)F)c2)c2ccccc12	i	i	i	i	i	i
C=CCn1c(C)csc1=Nc1ccc(C(=O)O)cc1	i	i	?	i	i	i
Cn1cnc2c(=O)[nH]cc([N+](=O)[O-])c21	i	i	i	i	i	62
Cc1cc(C)nc(Nc2ncc(O)n2-c2ccc(C)c(C)c2)n1	i	i	i	i	i	56
O=S(=O)(N1CCCCC1)n1nnc2ccccc21	i	i	i	i	i	49
NC1=NC(=O)CC(C(=O)Nc2cccc3ccccc23)S1 (stereo unspecified)	i	i	i	i	i	i
COC(=O)CSc1nc(-c2ccccc2)c2c(c1C#N)CCCC2	i	i	i	260	i	i
OCCC1CN(Cc2cccn2-c2nccs2)CCN1C1CCCCC1 (stereo unspecified)	i	i	i	i	i	i
C/C(=N\N1CCN(C)CC1)c1ccc(Cl)c(Cl)c1	i	i	i	i	i	i
Cc1ccc(NC(=O)c2ccc(OC(=O)CCN3C(=O)c4ccccc4C3=O)cc2)cc1	i	i	i	i	i	48
